# Rows were chosen to be rich in hits. Some 1.9% of all compounds tested hit in one or more screens of this group.
# Pf gamet viab: P. falciparum stage V gametocyte viability inhibition; P. falciparum stage V gametocytes, ATP luminescence, 24 h; 150,000 compounds, 0.065% hits; AID 743093; inhibition, % at 10.9 µM;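 active means inhibition above the mean plus 3 SD of compounds within the control limits, set per campaign, cut at about 38% in these data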
# EP2 modulator: EP2 receptor (human) modulation | P43116 | EP2-expressing cells, cAMP HTRF FRET, PGE2 co-stimulation | induction, % at 25 µM | 260,000 compounds, 0.83% hits;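 active means compounds whose cAMP rise, as percent of the full-agonist control response, exceeds 60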;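 further: rat C6 glioma line stably carrying human EP2 under a CMV promoter; the protocol text gives 20 µM as final concentration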
# PGE2 EP2 inh: blocks the human prostaglandin E2 receptor EP2. P43116. AID 1422. inhibition, % at 25 µM. 260,000 compounds, 0.52% hits. C6 glioma cells expressing human EP2, cAMP TR-FRET; cells stimulated with saturating PGE2;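 active means percent inhibition above 40 after rounding to a whole number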;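 further: rat C6 glioma host cells with rolipram phosphodiesterase inhibitor present; the protocol text gives 20 µM as final concentration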
# S1P4 antag: blocks the human S1P4 receptor; AID 1510; 220,000 compounds, 0.26% hits; inhibition, % at 4.98 µM; S1P4-expressing cells, antagonist mode, reporter read-out; in the data active means inhibition above about 29%
# S1P3 antagonist: blocks the human S1P3 receptor; CHO S1P3 NFAT-BLA reporter, FRET fluorescence, antagonist mode; inhibition, % at 4.98 µM; Q99500; AID 485; 170,000 compounds, 0.27% hits;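 active means inhibition above the plate cutoff, the mean inhibition of test wells on that plate plus 3 SD, cut at about 28% in these data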;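 further: cells challenged with S1P at its EC80 of 0.8 µM; blue over green emission ratio from cleaved BLA substrate after 4 h stimulation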
# S1P4 agonist: activates the human S1P4 receptor; O95977; S1P4-expressing cell line, agonist reporter assay; 220,000 compounds, 0.35% hits; AID 1509; activation, % at 4.98 µM; in the data active means activation above about 11%
# S1P4 agonist cf: confirmation of human S1P4 receptor agonists; shares compounds with S1P4 agonist; S1P4 agonist cell-based reporter assay; activation, % at 4.98 µM; 740 compounds, 7% hits; in the data active means activation above about 12%
# S1P1 ag: human S1P1 agonism as S1P4 agonist counter-screen; S1P1 agonist cell-based assay, activation; activation, % at 4.98 µM; 740 compounds, 4% hits; shares compounds with S1P4 agonist; in the data active means activation above about 21%
# Target sequence (P21453 whole entry, looked up): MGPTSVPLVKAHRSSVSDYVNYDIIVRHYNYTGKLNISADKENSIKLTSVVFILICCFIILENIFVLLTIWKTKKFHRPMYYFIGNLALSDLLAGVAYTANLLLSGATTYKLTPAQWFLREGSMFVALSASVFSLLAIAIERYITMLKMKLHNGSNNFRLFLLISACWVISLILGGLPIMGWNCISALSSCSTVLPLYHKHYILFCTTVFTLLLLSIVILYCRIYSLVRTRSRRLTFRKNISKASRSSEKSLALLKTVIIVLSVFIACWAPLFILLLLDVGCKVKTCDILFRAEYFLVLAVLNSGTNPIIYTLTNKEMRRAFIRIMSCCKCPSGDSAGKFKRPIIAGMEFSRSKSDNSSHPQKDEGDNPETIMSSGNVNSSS
# Hits are given with their value; n = inactive; x = no result given.
SMILES,Pf gamet viab,EP2 modulator,PGE2 EP2 inh,S1P4 antag,S1P3 antagonist,S1P4 agonist,S1P4 agonist cf,S1P1 ag
COc1ccc(C2=NN(CC(=O)Nc3ccccc3C)C(=O)CC2)cc1,n,n,n,n,n,n,x,x
CCOC(=O)c1c(NC(=O)COC(=O)c2cc(OC)c(OC)cc2[N+](=O)[O-])sc(C)c1C,n,n,n,n,n,16.5,n,n
Cc1nn(C)cc1/C=N/NC(=S)Nc1ccc(Cl)cc1Cl,n,n,n,n,n,15.4,n,n
CC(C)NC(=O)C1COc2ccccc2O1 (stereo not drawn),n,n,n,n,n,63.9,n,n
CCC(C)NCCC(=O)Nc1ccc(Cl)c(S(=O)(=O)Nc2ccc(Cl)cc2)c1 (stereo not drawn),n,n,n,n,n,19.1,n,n
Cn1cc(C2CC(c3ccccc3)=NN2C(=O)c2ccccc2)c2ccccc21 (stereo not drawn),x,n,n,n,n,12.9,n,n
CC(=O)c1cccc(NC(=O)N2CCCC2C(=O)NCc2cccs2)c1 (stereo not drawn),x,n,n,x,x,x,x,x
CC(/C=N/NC(=O)c1cc(-c2ccc(C)o2)[nH]n1)=C\c1ccccc1,n,n,n,n,n,17,n,n
Cc1c(Cl)cccc1NC(=O)CC1Sc2ccccc2NC1=O (stereo not drawn),x,n,n,n,n,n,x,x
CCN(CC)S(=O)(=O)c1ccc(Cl)c(NC(=O)COc2ccc3c(C)cc(=O)oc3c2)c1,n,n,n,n,n,n,x,x
O=C(Nc1ccccc1)C1COc2ccccc2O1 (stereo not drawn),n,x,x,x,x,x,x,x
Cc1cc(C=NCCCO)c(C)n1-c1cc(Cl)ccc1Cl,n,n,n,n,n,13.2,21.4,n
CCOC(=O)C1(Cc2ccc(Cl)cc2)CCN(C(=O)CCc2ccncc2)CC1,n,n,n,n,n,19,n,n
COc1ccc(C2(C)NN=C3Oc4ccccc4N32)cc1 (stereo not drawn),x,n,n,x,x,x,x,x
COC(=O)c1c(NC(=O)c2c(-c3ccccc3Cl)noc2C)sc2c1CCC2,x,n,x,n,x,n,x,x
CC(NC(=O)c1ccccc1Br)C1CC2CCC1C2 (stereo not drawn),n,x,x,x,x,x,x,x
CCN(CC)C(=O)C1CCN(S(=O)(=O)c2ccc(F)cc2)CC1,x,n,n,x,x,x,x,x
CCOc1ccc2[nH]c(=O)c(C(c3nnnn3C3CCCC3)N3CCC(O)CC3)cc2c1 (stereo not drawn),x,n,n,x,x,x,x,x
COc1ccc(N(CC(=O)N2CCC(C(N)=O)CC2)S(C)(=O)=O)cc1OC,x,n,n,x,x,x,x,x
COc1ccc2oc(=O)c(-c3csc(Nc4cccc(O)c4)n3)cc2c1,n,n,n,n,n,n,x,x
Cc1cc(C)c2sc(NNC(=O)C3COc4ccccc4O3)nc2c1 (stereo not drawn),x,n,n,n,n,20.9,n,n
CCOc1ccc(C(CC(=O)O)NC(=O)COc2ccccc2)cc1OC (stereo not drawn),x,n,n,n,n,43.8,n,n
CCc1nn(CC(=O)N(C(C)C)C(C)C)c(=O)c2cc3oc(C)cc3n12,x,n,n,x,x,x,x,x
O=C(Nc1ccc2oc(=O)ccc2c1)c1cc(Cl)ccc1Cl,x,n,n,x,x,x,x,x
Cc1ccc(S(=O)(=O)N(C)C)cc1NC(=O)COC(=O)c1n[nH]c(=O)c2ccccc12,n,n,n,n,n,25,n,n
SMILES,Pf gamet viab,EP2 modulator,PGE2 EP2 inh,S1P4 antag,S1P3 antagonist,S1P4 agonist,S1P4 agonist cf,S1P1 ag
Cc1ccc2c(=O)c(C(=O)NCC3CCCO3)c[nH]c2c1 (stereo not drawn),x,n,n,x,x,x,x,x
NS(=O)(=O)c1ccc(N/N=C/c2cn(-c3ccccc3)nc2-c2cccs2)c([N+](=O)[O-])c1,n,n,n,n,n,37.5,n,n
Cc1ccc2nc3c(cc(C#N)c(=O)n3-c3nccs3)c(=O)n2c1,x,n,n,n,n,31.4,14.5,23.6
COc1ccc(S(=O)(=O)Nc2cccc(N(C)S(C)(=O)=O)c2)cc1Br,n,n,n,n,n,11.4,n,n
CCOC(=O)c1sc2ncn(CC(=O)OC(C)C)c(=O)c2c1C,x,n,n,x,x,x,x,x
CCN1CCN(CCC(=O)Nc2ccc3c(c2)CCC3)CC1,x,n,n,x,x,x,x,x
COc1ccccc1C1(O)CCN(CC(=O)Nc2nc(-c3ccccc3)cs2)CC1,n,n,n,n,n,21.4,n,n
CCCCCOCC1CC(C/C(C)=N/NC(N)=S)C(=O)O1 (stereo not drawn),n,n,n,n,n,n,x,x
COC(=O)CSc1nc2ccccc2n1CC(=O)N1CCCCC1,x,n,n,x,x,x,x,x
S=C(NCCN1CCOCC1)NC1CCCCC1,n,n,n,n,n,n,x,x
COc1ccc(S(=O)(=O)N2c3ccccc3OCC2C)cc1 (stereo not drawn),n,n,n,n,n,15.2,n,n
O=C(NCc1ccccc1)N[C@@H](Cc1c[nH]c2ccccc12)C(=O)O,x,n,n,n,n,14,n,n
Cc1cc(C)n(CCC(=O)N2CCCC2c2nc3cc(C)c(C)cc3[nH]2)n1 (stereo not drawn),x,n,n,x,x,x,x,x
CCOc1ccccc1-n1c(SCC(=O)Nc2nccs2)nnc1-c1ccoc1C,x,n,n,n,n,19,n,n
CCOC(=O)c1cc2c(=O)n3ccccc3nc2n(CCOC)c1=NC(=O)C(C)(C)C,n,n,n,n,x,n,x,x
Cn1c(O)c(N=NC(=S)Nc2ccccc2F)c2cc(S(=O)(=O)N3CCOCC3)ccc21,n,n,n,n,n,17,n,n
COc1ccc2[nH]c(=O)c(CN(Cc3ccccc3)C(=S)NCCCN(C)C)cc2c1,x,n,n,x,x,x,x,x
CC(O)CNc1nc2c(c(=O)n(C)c(=O)n2C)n1Cc1cccc(Br)c1 (stereo not drawn),n,n,n,n,n,n,x,x
CCOC(=O)c1cc2c(=O)n3ccccc3nc2n(CCCOC)c1=NC(=O)C(C)(C)C,x,n,n,n,x,15.6,n,n

# Compound activity as filed in PubChem BioAssay.
